Assay results as given in PubChem BioAssay (NCATS).
Records with an inconclusive call do not appear. Calls of active or inactive are those of the source. Unless noted, calls follow the shape of the dose curve; as a rule, active = well fitted curve in either direction with a large enough effect (not every such curve was filed as active); inconclusive = small, poorly fitted or top-dose-only effect, or another doubt; inactive = flat fitted curve, though single readings scatter.

Key:
[1] = biological target: Lysosomal acid glucosylceramidase (Homo sapiens) (UniProt P04062); test: Glucocerebrosidase-p2 (AID 348; in the data active = potency below about 10 µM; also: potency is read from the fitted curve at half-maximal effect); details: purified GBA, blue fluorogenic substrate, 40 min
Procedure, shortened: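 Compounds titrated from 0.6 nM upwards against 0.2 nM enzyme in pH 5.9 citric acid/KH2PO4, taurocholate, tween-20; blue fluorogenic substrate 80 uM, 40 min room temperature, stopped and read Ex 365/Em 440 for AC50.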

[2] = AP1 Signaling Pathway (AID 357); details: ME-180 AP-1-bla reporter, EGF-induced, beta-lactamase ratio, 5 h; at 7.69 µM (top of the series) unless noted;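 also: ME-180 reporter cells stimulated with EGF at its EC50 level; % is scaled to controls: 0 for no effect and ±100 for the full control effect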
Procedure, shortened: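 Read-out was the 460nm/530nm emission ratio (excitation 405nm) after CCF4 loading for 2.5 hours at room temperature. Cells carried an AP-1-driven beta-lactamase reporter, were stimulated with EC50 EGF plus compound for 5 hours, and AC50 values came from titrations.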

[3] = biological target: Cytochrome P450 1A2 (Homo sapiens) (UniProt P05177); test: p450-cyp1a2 (AID 410; calls by dose curve;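 also: -100% = full effect of reference inhibitor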); details: recombinant CYP1A2, luciferin-ME demethylation, luminescence; series mostly up to 11.4 µM
Procedure, shortened: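 20nM CYP1A2 with 100uM Luciferin-ME (at Km) in 100mM KPO4; compound preincubated 10 min, NADPH regeneration added, 60 min at room temperature. Luciferin quantified by luminescence after detection reagent; normalized to 57 uM furafylline.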

[4] = NFAT Signaling Pathway (AID 444); details: Jurkat NFAT-bla M1, carbachol, beta-lactamase ratio, 5 h; at 7.69 µM (top of the series) unless noted;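 also: carbachol stimulus at about its EC50 of 1 µM final; % is scaled to controls: 0 for no effect and ±100 for the full control effect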
Procedure, shortened: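 Jurkat cells with NFAT-driven β-lactamase reporter and co-expressed M1 receptor, stimulated with carbachol (final 1 uM, ~EC50), compound titration, 5 h at 37 °C. CCF4 loaded 1 h at RT; 460/530 nm ratio gave %activity and AC50.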

[5] = Stat Signaling Pathway (AID 446); details: ME-180 SIE beta-lactamase reporter, IL-6 stimulated, 5 h; at 7.69 µM (top of the series) unless noted;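 also: ME-180 cervical cancer cells given 40 pM IL-6 alongside compound; SIE-controlled beta-lactamase reporter measured as 460/530 nm FRET emission ratio; % is scaled to controls: 0 for no effect and ±100 for the full control effect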
Procedure, shortened: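 ME-180 cells carrying a SIE-driven beta-lactamase reporter are stimulated with 40 pM IL-6 for 5 h at 37C in the presence of compound. The 460/530 nm FRET substrate ratio is read after 2.5 h at RT. Data are normalised to 300 pM IL-6 and to 125 nM JAK inhibitor controls.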

[6] = biological target: Glucocorticoid receptor (Homo sapiens) (UniProt P04150); test: GR-GFP Redistribution (AID 450;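 active = compounds whose dose series gives a full or clear partial fitted curve of increased nuclear translocation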; also: potency is read from the fitted curve at half-maximal effect); details: U2OS GR-GFP nuclear translocation, laser cytometry, 2 h
[7] = biological target: Glucocorticoid receptor (Homo sapiens) (UniProt P04150); test: GR-EFC Redistribution (AID 451; calls by dose curve; also: potency is read from the fitted curve at half-maximal effect); details: CHO-K1 GR-EFC translocation, beta-gal luminescence, 2 h
Procedure, shortened: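 CHO-K1 cells expressing nuclear EA and GR-ED fragments of b-gal; compounds titrated up to 46 uM final, 2 h at 37 C. GR nuclear translocation read as complemented b-gal luminescence after 1 h RT detection.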

[8] = biological target: Mitogen-activated protein kinase 10 (Mus musculus) (UniProt Q61831); test: JNK3 AlphaScreen Assay (AID 530); details: JNK3 lysate, c-Jun phosphorylation; series mostly up to 11.4 µM;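 also: kinase came from lysate of stimulated human HepG2 cells; signal reports phosphorylation of biotinylated GST-cJun 1-79 at Ser73 with 10 µM ATP; % is scaled to controls: 0 for no effect and ±100 for the full control effect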
Procedure, shortened: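 Pre-activated (IL-1β/TNFα) JNK3 in HepG2 lysates phosphorylates biotin-GST-cJun(1-79), 10 uM ATP; anti-phospho-cJun(Ser73) AlphaScreen read at room temperature, pH 7.6 Tris buffer. Compounds pre-incubated 15 min as titrations.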

[9] = biological target: 3',5'-cyclic-AMP phosphodiesterase 4B (Homo sapiens) (UniProt Q07343); test: qHTS Assay for Inhibitors of PDE-IV (AID 607; active = well fitted activation curve with a large enough effect in the main read-out, with a control signal flat, not every such curve was filed as active; also: % of control where 0% means no effect); details: HEK293 ACTOne CNG channel cells, membrane potential fluorescence; series mostly up to 22.9 µM
Procedure, shortened: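 HEK293 ACTOne cells with CNG channel (1000/well), endogenous PDE4; membrane potential dye, compounds up to 22.9 uM final. Fluorescence Ex 535/Em 590; RO 20-1724 (100 uM final) as reference.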

Lysosomal acid glucosylceramidase (Homo sapiens), sequence (P04062 whole entry, looked up): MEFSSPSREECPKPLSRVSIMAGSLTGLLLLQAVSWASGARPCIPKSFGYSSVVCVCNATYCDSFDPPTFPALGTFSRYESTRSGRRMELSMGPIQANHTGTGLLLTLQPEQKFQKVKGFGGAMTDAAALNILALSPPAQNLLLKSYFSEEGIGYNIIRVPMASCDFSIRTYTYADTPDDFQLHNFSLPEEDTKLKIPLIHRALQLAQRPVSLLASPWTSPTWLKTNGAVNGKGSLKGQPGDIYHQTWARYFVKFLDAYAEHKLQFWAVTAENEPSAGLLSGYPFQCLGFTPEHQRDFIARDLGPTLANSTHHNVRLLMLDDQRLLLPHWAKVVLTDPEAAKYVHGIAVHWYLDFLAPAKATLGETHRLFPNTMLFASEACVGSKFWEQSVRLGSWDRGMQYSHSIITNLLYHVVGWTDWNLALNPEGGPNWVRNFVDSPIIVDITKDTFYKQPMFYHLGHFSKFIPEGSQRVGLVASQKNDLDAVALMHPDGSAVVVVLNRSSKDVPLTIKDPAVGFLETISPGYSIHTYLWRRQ
3',5'-cyclic-AMP phosphodiesterase 4B (Homo sapiens), sequence (Q07343 whole entry, looked up): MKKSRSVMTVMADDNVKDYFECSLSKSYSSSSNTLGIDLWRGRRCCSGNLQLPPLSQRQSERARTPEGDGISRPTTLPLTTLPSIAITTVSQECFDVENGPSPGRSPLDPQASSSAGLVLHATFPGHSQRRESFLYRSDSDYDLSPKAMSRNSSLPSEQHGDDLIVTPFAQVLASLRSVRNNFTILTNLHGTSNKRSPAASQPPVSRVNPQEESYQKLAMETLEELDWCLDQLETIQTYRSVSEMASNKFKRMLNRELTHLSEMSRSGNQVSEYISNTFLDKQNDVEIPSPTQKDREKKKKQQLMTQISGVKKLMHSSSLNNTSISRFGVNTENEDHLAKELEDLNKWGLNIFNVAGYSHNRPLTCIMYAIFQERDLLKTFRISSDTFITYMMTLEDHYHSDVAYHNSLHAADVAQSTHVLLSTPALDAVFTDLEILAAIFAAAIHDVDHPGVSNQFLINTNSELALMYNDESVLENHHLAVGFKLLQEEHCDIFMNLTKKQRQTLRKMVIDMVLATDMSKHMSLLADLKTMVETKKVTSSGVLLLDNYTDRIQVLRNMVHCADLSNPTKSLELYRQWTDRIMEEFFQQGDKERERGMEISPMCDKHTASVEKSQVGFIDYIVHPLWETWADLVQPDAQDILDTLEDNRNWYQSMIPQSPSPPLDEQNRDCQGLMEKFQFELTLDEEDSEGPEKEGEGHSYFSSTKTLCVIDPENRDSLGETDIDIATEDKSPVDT
Glucocorticoid receptor (Homo sapiens), sequence (P04150 whole entry, looked up, the tested form may be a part): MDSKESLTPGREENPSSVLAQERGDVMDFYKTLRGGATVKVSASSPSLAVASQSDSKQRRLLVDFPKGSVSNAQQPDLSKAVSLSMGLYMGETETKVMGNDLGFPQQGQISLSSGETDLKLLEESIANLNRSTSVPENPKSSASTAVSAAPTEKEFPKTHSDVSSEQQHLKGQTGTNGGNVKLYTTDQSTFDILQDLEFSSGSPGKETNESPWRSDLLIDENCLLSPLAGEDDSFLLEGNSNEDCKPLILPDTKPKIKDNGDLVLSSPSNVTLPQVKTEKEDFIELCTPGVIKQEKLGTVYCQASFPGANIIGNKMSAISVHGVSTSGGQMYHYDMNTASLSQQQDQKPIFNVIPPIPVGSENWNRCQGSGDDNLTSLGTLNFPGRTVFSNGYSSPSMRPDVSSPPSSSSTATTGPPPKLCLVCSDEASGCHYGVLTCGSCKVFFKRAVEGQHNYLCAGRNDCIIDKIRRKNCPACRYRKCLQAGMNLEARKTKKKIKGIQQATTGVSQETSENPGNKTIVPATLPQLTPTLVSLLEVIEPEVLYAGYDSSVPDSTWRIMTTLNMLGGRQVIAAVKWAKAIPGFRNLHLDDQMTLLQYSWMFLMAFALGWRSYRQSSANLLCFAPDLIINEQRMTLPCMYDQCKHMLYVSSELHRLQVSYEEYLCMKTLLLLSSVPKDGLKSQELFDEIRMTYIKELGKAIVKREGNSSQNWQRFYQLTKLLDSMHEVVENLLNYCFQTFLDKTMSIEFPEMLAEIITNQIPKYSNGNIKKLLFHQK
Cytochrome P450 1A2 (Homo sapiens), sequence (P05177 whole entry, looked up): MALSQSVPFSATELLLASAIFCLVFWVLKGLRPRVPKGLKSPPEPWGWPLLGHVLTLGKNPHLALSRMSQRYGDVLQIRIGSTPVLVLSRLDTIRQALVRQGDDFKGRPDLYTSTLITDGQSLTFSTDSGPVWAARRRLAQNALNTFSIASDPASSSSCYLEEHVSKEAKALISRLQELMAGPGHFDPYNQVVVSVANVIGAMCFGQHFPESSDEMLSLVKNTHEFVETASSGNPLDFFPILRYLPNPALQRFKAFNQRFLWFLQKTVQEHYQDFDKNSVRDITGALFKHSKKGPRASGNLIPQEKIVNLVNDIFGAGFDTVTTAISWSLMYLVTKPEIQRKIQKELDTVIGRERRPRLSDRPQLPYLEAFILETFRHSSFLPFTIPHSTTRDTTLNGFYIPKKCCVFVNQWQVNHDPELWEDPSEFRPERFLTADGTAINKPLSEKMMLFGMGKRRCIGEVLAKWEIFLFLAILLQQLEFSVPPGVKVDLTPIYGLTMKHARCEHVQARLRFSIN

O=C(O)[C@@H]1[C@@H]2C[C@H]([C@@H](Br)[C@H]2N2C(=O)CCC2=O)[C@@H]1C(=O)O
inactive: Potency [1] > 11.4 µM | activity change, negative = inhibition [2] -1.32% | activity change, negative = inhibition [3] -15.8% [at 2.29 µM] | activity change, negative = inhibition [4] 10.6% | activity, negative = inhibition [5] 11.9% | Potency [6] > 46 µM | Potency [7] > 9.22 µM | Potency [8] | Potency [9]

CC[C@@H](CS(=O)(=O)O)[N+](=O)[O-]
inactive: Potency [1] > 11.4 µM | activity change, negative = inhibition [2] 7.92% | Potency [3] | activity change, negative = inhibition [4] 19.9% | activity, negative = inhibition [5] 10.6% | Potency [6] > 46 µM | Potency [7] > 9.22 µM | Potency [8] | Potency [9]

O=C(O)CC[C@]1(C(=O)O)CCC(=O)c2ccccc21
inactive: Potency [1] > 11.4 µM | activity change, negative = inhibition [2] 11.8% | Potency [3] | activity change, negative = inhibition [4] 4.42% | activity, negative = inhibition [5] 2.44% | Potency [6] > 46 µM | Potency [7] > 9.22 µM | Potency [8] | Potency [9]

O=C(O)C[C@H]1OCC=C2C[N@@+]3([O-])CC[C@]45c6ccccc6N[C@@H]4[C@@H]1[C@H]2C[C@H]53
inactive: Potency [1] > 11.4 µM | activity change, negative = inhibition [2] 9.8% | activity change, negative = inhibition [3] -14.3% [at 2.29 µM] | activity change, negative = inhibition [4] 1.94% | activity, negative = inhibition [5] 3.39% | Potency [6] > 46 µM | Potency [7] > 9.22 µM | Potency [8] | Potency [9]

CC[C@@H](Nc1ncnc2nc[nH]c12)C(=O)O
inactive: Potency [1] > 11.4 µM | activity change, negative = inhibition [2] -11.2% | Potency [3] | activity change, negative = inhibition [4] -4.99% | activity, negative = inhibition [5] 0.774% | Potency [6] > 46 µM | Potency [7] > 9.22 µM | Potency [8] | Potency [9]

O=C(O)Cn1ccnc1[N+](=O)[O-]
inactive: Potency [1] > 11.4 µM | activity change, negative = inhibition [2] 9.71% | Potency [3] | activity change, negative = inhibition [4] -1.99% | activity, negative = inhibition [5] 6.87% | Potency [6] > 46 µM | Potency [7] > 9.22 µM | Potency [8] | Potency [9]

Nc1nc(SCc2ccccc2Cl)cc(C(=O)O)n1
inactive: Potency [1] > 11.4 µM | activity change, negative = inhibition [2] -13.8% | activity change, negative = inhibition [3] 6.2% [at 2.29 µM] | activity change, negative = inhibition [4] 1.52% | activity, negative = inhibition [5] 4.58% | Potency [6] > 46 µM | Potency [7] > 9.22 µM | Potency [8] | Potency [9]

Cc1[nH]c(N)nc(=S)c1CCC(=O)O
inactive: Potency [1] > 11.4 µM | activity change, negative = inhibition [2] -7.6% | Potency [3] | activity change, negative = inhibition [4] 1.85% | activity, negative = inhibition [5] -3.94% | Potency [6] > 46 µM | Potency [7] > 9.22 µM | Potency [8] | Potency [9]

Oc1ccccc1CNCc1ccccc1O
inactive: Potency [1] > 11.4 µM | activity change, negative = inhibition [2] -4.9% | Potency [3] | activity change, negative = inhibition [4] -12.2% | activity, negative = inhibition [5] -8.46% | Potency [6] > 46 µM | Potency [7] > 9.22 µM | Potency [8] | Potency [9]

O=C(O)[C@H]1CC=CC[C@@H]1C(=O)Nc1cccc(O)c1
inactive: Potency [1] > 11.4 µM | activity change, negative = inhibition [2] -4.95% | Potency [3] | activity change, negative = inhibition [4] 9.88% | activity, negative = inhibition [5] 1.44% | Potency [6] > 46 µM | Potency [7] > 9.22 µM | Potency [8] | Potency [9]

O=C(O)CNc1ccc(C(=O)O)cc1
inactive: Potency [1] > 11.4 µM | activity change, negative = inhibition [2] -2.61% | Potency [3] | activity change, negative = inhibition [4] 12.8% | activity, negative = inhibition [5] 6.8% | Potency [6] > 46 µM | Potency [7] > 9.22 µM | Potency [8] | Potency [9]

CN(C)S(=O)(=O)Nc1ccccn1
inactive: Potency [1] > 11.4 µM | activity change, negative = inhibition [2] 2.01% | Potency [3] | activity change, negative = inhibition [4] 17.9% | activity, negative = inhibition [5] 8.85% | Potency [6] > 46 µM | Potency [7] > 9.22 µM | Potency [8] | Potency [9]

N=C(N)SCc1cccc(-c2nc3ccccc3c(=O)o2)c1
inactive: Potency [1] > 11.4 µM | activity change, negative = inhibition [2] 0.968% | activity change, negative = inhibition [3] -10.3% [at 2.29 µM] | activity change, negative = inhibition [4] 10.1% | activity, negative = inhibition [5] 2.22% | Potency [6] > 46 µM | Potency [7] > 9.22 µM | Potency [8] | Potency [9]

O=C(NCc1cccnc1)[C@@H]1[C@@H](C(=O)O)[C@H]2CC[C@@H]1O2
inactive: Potency [1] > 11.4 µM | activity change, negative = inhibition [2] 1.51% | Potency [3] | activity change, negative = inhibition [4] 4.54% | activity, negative = inhibition [5] 11.6% | Potency [6] > 46 µM | Potency [7] > 9.22 µM | Potency [8] | Potency [9]

Cc1nc(CN2CCCCC2)c(O)c(=O)[nH]1
inactive: Potency [1] > 11.4 µM | activity change, negative = inhibition [2] -7.91% | Potency [3] | activity change, negative = inhibition [4] 12.6% | activity, negative = inhibition [5] -9.62% | Potency [6] > 46 µM | Potency [7] > 9.22 µM | Potency [8] | Potency [9]
